# From the supplement of paper PMC8728848
# The full list was thinned out, with the strongest signals kept by preference.
# Legend:
# Assay in all cases: glycan array binding signal (z-score within array); higher = stronger binding
# Details in all cases: glycan notation: IUPAC condensed, linker removed
# [1] = molecular target: Gal(b1-4)GlcNAc(b1-3)Gal(b1-4)GlcNAc(b1-3)Gal(b1-4)GlcNAc(b1-3)Gal(b1-4)GlcNAc(b1-3)Gal(b1-4)GlcNAc(b1-2)Man(a1-3)[Gal(b1-4)GlcNAc(b1-3)Gal(b1-4)GlcNAc(b1-3)Gal(b1-4)GlcNAc(b1-3)Gal(b1-4)GlcNAc(b1-3)Gal(b1-4)GlcNAc(b1-2)Man(a1-6)]Man(b1-4)GlcNAc(b1-4)[Fuc(a1-6)]GlcNAc
# Procedure, shortened: (§1)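 The Consortium for Functional Glycomics database supplied 3228 glycan arrays, of which those lacking an available protein sequence were dropped. The binding signal, a within-array Z-score, was averaged across arrays of the same protein sequence and across linkers. Negative scores can be read as non-binding.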
# [2] = molecular target: Gal(b1-4)GlcNAc(b1-3)Gal(b1-4)GlcNAc(b1-3)Gal(b1-4)GlcNAc(b1-3)Gal(b1-4)GlcNAc(b1-3)Gal(b1-4)GlcNAc(b1-2)[Gal(b1-4)GlcNAc(b1-3)Gal(b1-4)GlcNAc(b1-3)Gal(b1-4)GlcNAc(b1-3)Gal(b1-4)GlcNAc(b1-3)Gal(b1-4)GlcNAc(b1-6)]Man(a1-6)[Gal(b1-4)GlcNAc(b1-3)Gal(b1-4)GlcNAc(b1-3)Gal(b1-4)GlcNAc(b1-3)Gal(b1-4)GlcNAc(b1-3)Gal(b1-4)GlcNAc(b1-2)Man(a1-3)]Man(b1-4)GlcNAc(b1-4)[Fuc(a1-6)]GlcNAc
# Procedure, shortened: as §1
# [3] = molecular target: Gal(b1-4)GlcNAc(b1-3)[Fuc(a1-3)GlcNAc(b1-6)]Gal(b1-4)Glc
# Procedure, shortened: as §1
# [4] = molecular target: Gal(b1-4)GlcNAc(b1-6)[Gal(b1-4)GlcNAc(b1-3)]GalNAc
# Procedure, shortened: as §1
# Gal3S(b1-4)GlcNAc = molecular target: Gal3S(b1-4)GlcNAc
# Procedure, shortened: as §1
# [5] = molecular target: Gal3S(b1-4)[Fuc(a1-3)]GlcNAc6S
# Procedure, shortened: as §1
# Gal6P(b1-4)GlcNAc = molecular target: Gal6P(b1-4)GlcNAc
# Procedure, shortened: as §1
# [6] = molecular target: GalNAc(a1-3)GalNAc(a1-3)Gal(a1-4)Gal(b1-4)GlcNAc
# Procedure, shortened: as §1
# GalNAc(b1-4)GlcNAc = molecular target: GalNAc(b1-4)GlcNAc
# Procedure, shortened: as §1
# [7] = molecular target: Glc(a1-6)Glc(a1-6)Glc(a1-6)Glc
# Procedure, shortened: as §1
# [8] = molecular target: GlcNAc(a1-4)Gal(b1-4)GalNAc
# Procedure, shortened: as §1
# [9] = molecular target: GlcNAc(a1-4)Gal(b1-4)GlcNAc(b1-3)Gal(b1-4)GlcNAc(b1-3)Gal(b1-4)GlcNAc
# Procedure, shortened: as §1
# [10] = molecular target: GlcNAc(b1-2)Man(a1-3)[GlcNAc(b1-4)][GlcNAc(b1-2)Man(a1-6)]Man(b1-4)GlcNAc(b1-4)[Fuc(a1-6)]GlcNAc
# Procedure, shortened: as §1
# GlcNAc(b1-3)Gal(b1-4)Glc = molecular target: GlcNAc(b1-3)Gal(b1-4)Glc
# Procedure, shortened: as §1
# [11] = molecular target: GlcNAc(b1-3)Gal(b1-4)GlcNAc(b1-2)Man(a1-3)[GlcNAc(b1-3)Gal(b1-4)GlcNAc(b1-2)Man(a1-6)]Man(b1-4)GlcNAc(b1-4)[Fuc(a1-6)]GlcNAc
# Procedure, shortened: as §1
# [12] = molecular target: GlcNAc(b1-6)Gal(b1-4)GlcNAc
# Procedure, shortened: as §1
# GlcNAc(b1-6)GalNAc = molecular target: GlcNAc(b1-6)GalNAc
# Procedure, shortened: as §1
# Man(b1-4)GlcNAc = molecular target: Man(b1-4)GlcNAc
# Procedure, shortened: as §1
# [13] = molecular target: Neu5Ac(a2-3)Gal(b1-3)GalNAc(b1-4)[Neu5Ac(a2-8)Neu5Ac(a2-3)]Gal(b1-4)Glc
# Procedure, shortened: as §1
# [14] = molecular target: Neu5Ac(a2-3)Gal(b1-3)GlcNAc(b1-3)Gal(b1-3)GlcNAc
# Procedure, shortened: as §1
# [15] = molecular target: Neu5Ac(a2-3)Gal(b1-3)GlcNAc(b1-3)GalNAc
# Procedure, shortened: as §1
# [16] = molecular target: Neu5Ac(a2-3)Gal(b1-3)GlcNAc6S
# Procedure, shortened: as §1
# [17] = molecular target: Neu5Ac(a2-3)Gal(b1-4)GlcNAc6S
# Procedure, shortened: as §1
# [18] = molecular target: Neu5Ac(a2-3)Gal(b1-4)[Fuc(a1-3)]GlcNAc(b1-6)[Neu5Ac(a2-3)Gal(b1-3)]GalNAc
# Procedure, shortened: as §1
# [19] = molecular target: Neu5Ac(a2-3)[GalNAc(b1-4)]Gal(b1-4)Glc
# Procedure, shortened: as §1
# [20] = molecular target: Neu5Ac(a2-6)Gal(b1-4)GlcNAc(b1-3)Gal(b1-4)GlcNAc(b1-3)Gal(b1-4)GlcNAc
# Procedure, shortened: as §1
# [21] = molecular target: Neu5Ac(a2-6)Gal(b1-4)GlcNAc(b1-3)GalNAc
# Procedure, shortened: as §1
# [22] = molecular target: Neu5Ac(a2-6)GlcNAc(b1-4)GlcNAc(b1-4)GlcNAc
# Procedure, shortened: as §1
# [23] = molecular target: Neu5Ac(a2-8)Neu5Ac(a2-3)[Gal(b1-3)GalNAc(b1-4)]Gal(b1-4)Glc
# Procedure, shortened: as §1
# [24] = molecular target: Neu5Ac(b2-6)Gal(b1-4)GlcNAc
# Procedure, shortened: as §1
binder,measurement,setting,value
Threefoil (Haloarcula marismortui) (protein) GSSHHHHHHHHHHSSGLVPRGSHMGDGYYKLVARHSGKALDVENASTSDGANVIQYSYSGGDNQQWRLVDLGDGYYKLVARHSGKALDVENASTSDGANVIQYSYSGGDNQQWRLVDLGDGYYKLVARHSGKALDVENASTSDGANVIQYSYSGGDNQQWRLVDL,glycan array binding signal (z-score),[1],2.83
same,glycan array binding signal (z-score),[2],3.49
same,glycan array binding signal (z-score),[3],3.85
same,glycan array binding signal (z-score),[4],0.738
same,glycan array binding signal (z-score),Gal3S(b1-4)GlcNAc,-0.158
same,glycan array binding signal (z-score),[5],-0.038
same,glycan array binding signal (z-score),Gal6P(b1-4)GlcNAc,-0.211
same,glycan array binding signal (z-score),[6],-0.227
same,glycan array binding signal (z-score),GalNAc(b1-4)GlcNAc,-0.003
same,glycan array binding signal (z-score),[7],-0.157
same,glycan array binding signal (z-score),[8],-0.271
same,glycan array binding signal (z-score),[9],-0.208
same,glycan array binding signal (z-score),[10],-0.223
same,glycan array binding signal (z-score),GlcNAc(b1-3)Gal(b1-4)Glc,-0.299
same,glycan array binding signal (z-score),[11],-0.052
same,glycan array binding signal (z-score),[12],0.035
same,glycan array binding signal (z-score),GlcNAc(b1-6)GalNAc,-0.181
same,glycan array binding signal (z-score),Man(b1-4)GlcNAc,0.763
same,glycan array binding signal (z-score),[13],-0.245
same,glycan array binding signal (z-score),[14],-0.139
same,glycan array binding signal (z-score),[15],-0.266
same,glycan array binding signal (z-score),[16],-0.17
same,glycan array binding signal (z-score),[17],-0.364
same,glycan array binding signal (z-score),[18],0.108
same,glycan array binding signal (z-score),[19],-0.269
same,glycan array binding signal (z-score),[20],-0.154
same,glycan array binding signal (z-score),[21],-0.163
same,glycan array binding signal (z-score),[22],-0.141
same,glycan array binding signal (z-score),[23],-0.146
same,glycan array binding signal (z-score),[24],-0.309
